PubChem BioAssay AID2546 (National Center for Advancing Translational Sciences (NCATS), 2010)
Out of some 310,000 compounds screened, about 11,000 (3.5%) were called active. Where a call stands in place of a potency, no number is given. Roughly 8% stayed inconclusive and do not appear here. The sample holds actives, similar compounds and a random draw of the others, so the mix is not that of the screen. A number with no mark means an inactive call. The call rests on the fitted dose curve; in most records, active means well fitted inhibition curve with a large enough effect; inconclusive means small, poorly fitted or top-dose-only effect, or effect the other way; inactive means flat fitted curve, though single readings scatter.

assay: VP16 counterscreen qHTS for inhibitors of ROR gamma transcriptional activity; settings: Drosophila S2 Gal4-VP16 UAS-luciferase, luminescence, 20 h; series mostly up to 53.6 µM;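 further: Gal4-VP16 expression switched on by copper sulfate through the metallothionein promoter; nearly all actives have a fitted effect of over 50% in size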
Potency means the concentration at half of the fitted maximal effect.

| SMILES | Potency | activity, negative = inhibition |
| --- | --- | --- |
| Cc1nc2ccccc2c(=O)n1NC(=O)c1ccccc1 | inactive | – |
| Cc1nc2ccccc2n1CC(=O)N/N=C/c1cccnc1 | inactive | – |
| COc1cc(/C=N\NC(=O)C2C(=O)NCC2c2ccccc2)cc(OC)c1O (stereo not given) | inactive | – |
| COc1cccc(Cn2cc(/C=N/NC(=O)c3cc(O)cc(O)c3)c3ccccc32)c1 | inactive | – |
| COc1ccc(/C=N/Nc2ncnc3sc4c(c23)CCCC4)cc1O | 4.47 µM (active) | – |
| COc1cc(SC)ccc1C(=O)N(Cc1ccccc1)c1ccccc1 | inactive | – |
| Cc1ccc(-n2ncc3c2CCCC3NC(=O)c2cnccn2)cc1C (stereo not given) | inactive | – |
| CC(=O)Nc1cccc(NC(=O)c2ccc3c(c2)CCN3S(C)(=O)=O)c1 | inactive | – |
| COc1cc(OC)nc(S(C)(=O)=O)n1 | inactive | – |
| Cc1ccccc1-c1n[nH]c(=S)n1/N=C/c1ccc(-c2ccccc2Br)o1 | inactive | – |
| CCN1CCN(c2cc3nc(C)n(Cc4ccccc4)c(=O)c3cc2NC(=O)c2ccccc2F)CC1 | 11.2 µM (active) | – |
| CN1CCN(S(=O)(=O)c2ccc(NC(=S)NC(=O)C3CC3)cc2)CC1 | inactive | – |
| O=C(Nc1ccc(Sc2ccc(Br)cc2)cc1)c1ccco1 | 2.82 µM (active) | – |
| CCC(=O)c1ccc(OCC(=O)Nc2ccc3nc(C)sc3c2)cc1 | inactive | – |
| COc1ccc(C(=O)Nc2ccccc2C(=O)N2CCN(c3ccccc3)CC2)cc1 | inactive | – |
| Cc1ccc(-n2nc3cc(Cl)c(NC(=O)c4ccco4)cc3n2)cc1 | inactive | – |
| COC(=O)c1cc(NC2c3ccccc3C(=O)N2c2ccc(Cl)cn2)cc(C(=O)OC)c1 (stereo not given) | 11.2 µM (active) | – |
| Cc1noc(C)c1/C=N/Nc1ccc2ccccc2n1 | inactive | – |
| COc1ccc(C(=O)NC(C)CCc2ccccc2)c(OC)c1 (stereo not given) | inactive | – |
| O=C(Nc1ccccc1C(=O)NCC1CCCO1)c1ccccc1F (stereo not given) | inactive | – |
| CC1=NN(C(=O)c2ccc(Br)cc2)C(O)(c2ccccc2)C1 (stereo not given) | – | -2.82% [at 10 µM] |
| O=C(CCc1nnc2ccc(NCc3ccccc3Cl)nn12)NCC1CCN(C2CCCC2)C1 (stereo not given) | inactive | – |
| c1ccc(-c2noc(-c3cccs3)n2)nc1 | 12.6 µM (active) | – |
| COc1ccc(-c2cc(C(=O)N3CCN(c4ccc(F)cc4)CC3)no2)cc1 | inactive | – |
| O=C(NCc1ccc(Cl)cc1)NCc1ccc(Cl)cc1 | inactive | – |
| COc1ccc(CN(C)C(=O)c2cc(-c3ccc(C)cc3C)nc3ccccc23)c(OC)c1OC | inactive | – |
| CC1CCCCC1NC(=O)c1cn(C)c2ccc(S(=O)(=O)N3CCOCC3)cc2c1=O (stereo not given) | inactive | – |

| SMILES | Potency | activity, negative = inhibition |
| --- | --- | --- |
| CN(C)S(=O)(=O)c1ccc(Oc2ccc(S(=O)(=O)N(C)C)cc2)cc1 | 3.16 µM (active) | – |
| Cc1cc(C)c2c(n1)nn1c(-n3ccnc3)cc(C)nc21 | 15.8 µM (active) | – |
| CCOc1c(Cl)cc(/C=N/O)cc1OC | inactive | – |
| O=C(O)c1ccccc1CSc1nc2ccccc2s1 | inactive | – |
| O=C(Nc1ccc(Cl)cn1)Nc1cccs1 | 14.1 µM (active) | – |
| O=C(CNC(=O)c1cccnc1)N/N=C/c1cccnc1 | inactive | – |
| CN(C)S(=O)(=O)c1cccc(NC(=O)Cc2ccsc2)c1 | inactive | – |
| O=C(Cc1ccccc1F)NC1CCSc2ccccc21 (stereo not given) | inactive | – |
| CC(=O)Nc1ccc(S(=O)(=O)NNC(=O)CCc2ccccc2)cc1 | inactive | – |
| COc1cc2cc(C(=O)N/N=C/c3cccc(OC)c3OC)[nH]c2cc1OC | inactive | – |
| Cc1ccc(NC(=O)NC(=O)c2ccccc2)cc1F | inactive | – |
| CN1C(=O)/C(=C/c2ccc(C(=O)NC3CCCC3)cc2)Oc2ccccc21 | inactive | – |
| O=C(O)c1ccccc1C(=O)NC1=NN(c2ccccc2)CC1 | inactive | – |
| CCc1ccc(NC2Nc3cc(C)nn3S2)cc1 (stereo not given) | 5.01 µM (active) | – |
| COc1ccc(CN2CC(C(=O)NCCc3ccc(Cl)cc3)CC2=O)cc1 (stereo not given) | inactive | – |
| C[C@H]1[C@H]2c3nc4ccccc4n3C[C@H]1ON2C1CCCCC1 | inactive | – |
| O=C(/C=C/c1ccc(Cl)cc1)N1CCN(c2ccccc2[N+](=O)[O-])CC1 | inactive | – |
| CCn1c(=O)cc(OCC(=O)NCCCN2CCN(c3cccc(Cl)c3)CC2)c2ccccc21 | inactive | – |
| Cc1cc(C(=O)N/N=C/c2ccccc2[N+](=O)[O-])c(C)o1 | inactive | – |
| CCOC(=O)c1cc2c(nc1NC(=S)Nc1ccccc1)CC(C)(CC)OC2 (stereo not given) | 7.94 µM (active) | – |
| Cc1onc(-c2ccccc2)c1C(=O)N=C(N)c1ccc(Cl)cc1 | inactive | – |
| CC1CN(C(=O)CCC(=O)NCCCN2CCC(Cc3ccccc3)CC2)c2cc(Cl)ccc2O1 (stereo not given) | inactive | – |
| O=C(CCS(=O)(=O)c1ccccc1)NC1CCCC1 | inactive | – |
| Cc1cc(N2C(=O)C(O)=C(C(=O)c3ccc(C)o3)C2c2ccc(OCc3ccccc3)cc2)no1 (stereo not given) | inactive | – |
| COc1cc(CNCc2ccc3c(c2)OCO3)c([N+](=O)[O-])cc1OC | inactive | – |
| O=C(Nc1cccc(-c2cscn2)c1)C1CCN(Cc2ccsc2)CC1 | inactive | – |
| COc1ccc2nc(Nc3nc(-c4ccncc4)cs3)sc2c1 | inactive | – |

| SMILES | Potency | activity, negative = inhibition |
| --- | --- | --- |
| Cc1cc(C)n(-c2cc(Oc3ccccc3)ncn2)n1 | inactive | – |
| CCOc1ccccc1-c1cc(C(=O)N/N=C(\C)c2cccnc2)c2ccccc2n1 | inactive | – |
| c1cnc(N2CCN(c3ccc4ccccc4n3)CC2)nc1 | inactive | – |
| NS(=O)(=O)c1ccc(CCNS(=O)(=O)c2cccc3cccnc23)cc1 | inactive | – |
| Cc1cccc(N=C2NN=C(c3c[nH]c4ccccc34)CS2)c1 | 7.94 µM (active) | – |
| CC(=O)c1nc2ccccc2n1Cc1ccccc1 | inactive | – |
| Cc1ccc(-c2cc(C(=O)N/N=C/C=C/c3ccccc3)n[nH]2)o1 | 20 µM (active) | – |
| O=C(O)c1ccc(/C=N/NC(=S)NCc2ccccc2)cc1 | inactive | – |
| Cc1nn(C(C)(C)C)c(OC(=O)CC(C)C)c1S(=O)(=O)c1ccccc1 | inactive | – |
| CCOC(=O)c1c(NC(=S)Nc2ccccc2C)sc2c1CCC2 | 5.62 µM (active) | – |
| Cn1cnc2c1c(=O)n(Cc1ccccc1C#N)c(=O)n2C | inactive | – |
| COCc1ccc(C(=O)NC2CC(C)(C)Cc3c2cnn3-c2ccc(C)cc2)o1 (stereo not given) | inactive | – |
| CC(=O)Nc1cccc(Nc2nc(-c3cccs3)nc3ccccc23)c1 | inactive | – |
| CCC(NC(=O)c1cc(COc2ccc(F)c(F)c2)on1)c1ccncc1 (stereo not given) | inactive | – |
| CCN(CC(=O)Nc1ccc(C)c(S(=O)(=O)N(C)C)c1)Cc1ccccc1 | inactive | – |
| CN(C)/N=C/c1cc(Cl)cc([N+](=O)[O-])c1O | inactive | – |
| N#Cc1ccc(C(=O)Nc2cccc3cccnc23)c(F)c1 | inactive | – |
| Cc1ccc(-n2[nH]c(C)c(/C=N/NC(=O)c3cccc([N+](=O)[O-])c3)c2=O)cc1C | 0.891 µM (active) | – |
| Cc1cccc(NC(=O)c2sc3nc(N4CCOCC4)c4c(c3c2N)CCCC4)c1 | inactive | – |
| O=C(O)c1ccc(/C=N/Nc2nc(N3CCCCC3)nc(N3CCCCC3)n2)cc1 | inactive | – |
| Cc1c(C(=O)NC2CCCCC2)oc2ccccc12 | inactive | – |
| COc1cccc2c(N/N=C/c3ccco3)cc(C)nc12 | inactive | – |
| O=C(COc1ccc(Cl)cc1)NCCS(=O)(=O)N1CCN(c2ccc(F)cc2)CC1 | inactive | – |
| O=C(O)c1cccc(NC(=S)N/N=C/c2c[nH]c3ccccc23)c1 | inactive | – |
| CCN(CC)C(=O)COc1coc(CN2CCN(Cc3ccccc3)CC2)cc1=O | inactive | – |
| CSc1c(SCc2ccccc2)cnn(Cc2ccccc2)c1=O | 7.08 µM (active) | – |
| CC(=O)Nc1ccc(S(=O)(=O)Oc2ccc(/C=N/N=C3/NC(=O)C(CC(=O)O)S3)cc2)cc1 (stereo not given) | inactive | – |

| SMILES | Potency | activity, negative = inhibition |
| --- | --- | --- |
| COC(=O)c1cc(NC(=O)Cc2ccccc2[N+](=O)[O-])ccc1Cl | inactive | – |
| OC(COc1ccc2ccccc2c1)CN1CCOCC1 (stereo not given) | inactive | – |
| O=S(=O)(NCc1ccccn1)c1ccc(F)cc1 | inactive | – |
| CCCOc1ccccc1C1CC(=O)Nc2cc3c(cc21)OCO3 (stereo not given) | 14.1 µM (active) | – |
| Cc1cnc(NC(=O)CSc2c(Cl)cccc2Cl)s1 | inactive | – |
| CC(C)OCCCNc1ncnc2c1[nH]c1ccc(F)cc12 | 2.82 µM (active) | – |
| Cc1cc(=O)[nH]c(=S)[nH]1 | inactive | – |
| CCc1cccc(CC)c1NC(=S)NCc1ccc2[nH]c(C)cc2c1 | 11.2 µM (active) | – |
| CC1(C)Cc2cccc(OCC(=O)NCc3ccccc3)c2O1 | inactive | – |
| Oc1ccc(/C=N/NC2=NCCCCC2)c(O)c1 | inactive | – |
| O=S1(=O)N=C(N(CCO)/N=C/c2ccccc2F)c2ccccc21 | inactive | – |
| O=C(Nc1ccncc1)c1ccc(Cl)c([N+](=O)[O-])c1 | inactive | – |
| O=C(N/N=C/c1cc([N+](=O)[O-])ccc1O)/C(=C\c1cccs1)NC(=O)c1ccccc1 | 10 µM (active) | – |
| O=C1CCN(CCc2ccccc2)CCN1CCOc1ccccc1 | inactive | – |
| Cc1cc(=O)[nH]c(SCc2cccc(F)c2)n1 | inactive | – |
| Cc1occc1C(=O)Nc1nnc(C2CCCCC2)s1 | inactive | – |
| Cn1nccc1C(=O)NC1CCCc2c1cnn2-c1ccccc1F (stereo not given) | 1.41 µM (active) | – |
| C/C(=N\NC(=O)c1ccc(C)cc1)C1C(=O)c2ccccc2C1=O | 0.562 µM (active) | – |
| Cc1ccc(O)c(CNc2nc3ccccc3[nH]2)c1 | inactive | – |
| Cc1nc2sccn2c(=O)c1S(=O)(=O)NCCc1ccccc1 | inactive | – |
| CCOC(=O)CC1COCCN1C(=O)c1cc(COc2ccc(F)c(F)c2)on1 (stereo not given) | inactive | – |
| c1ccc2[nH]c(-c3nc4ccccc4[nH]3)nc2c1 | 10 µM (active) | – |
| CCOC(=O)N1CCC(N2Cc3cccc(C(=O)Nc4ccc(S(=O)(=O)N(CC)CC)cc4)c3C2=O)CC1 | inactive | – |
| Cc1ccc(NC2CCCN(C(=O)CCc3cn[nH]c3)C2)cc1C (stereo not given) | inactive | – |
